ChEMBL document CHEMBL1201862, “PubChem BioAssay data set” (2004)
About 11,000 (3.5%) of roughly 310,000 compounds were called active. About 8% were inconclusive and are not listed. This is one part of a sample in which actives are shown more often than they occur. The calls are words filed in the database; no cut-off is given here.

target: Nuclear receptor ROR-gamma (Mus musculus) (UniProt P51450); assay: VP16 counterscreen qHTS for inhibitors of ROR gamma transcriptional activity.; format: functional
Sequence (P51450 whole entry): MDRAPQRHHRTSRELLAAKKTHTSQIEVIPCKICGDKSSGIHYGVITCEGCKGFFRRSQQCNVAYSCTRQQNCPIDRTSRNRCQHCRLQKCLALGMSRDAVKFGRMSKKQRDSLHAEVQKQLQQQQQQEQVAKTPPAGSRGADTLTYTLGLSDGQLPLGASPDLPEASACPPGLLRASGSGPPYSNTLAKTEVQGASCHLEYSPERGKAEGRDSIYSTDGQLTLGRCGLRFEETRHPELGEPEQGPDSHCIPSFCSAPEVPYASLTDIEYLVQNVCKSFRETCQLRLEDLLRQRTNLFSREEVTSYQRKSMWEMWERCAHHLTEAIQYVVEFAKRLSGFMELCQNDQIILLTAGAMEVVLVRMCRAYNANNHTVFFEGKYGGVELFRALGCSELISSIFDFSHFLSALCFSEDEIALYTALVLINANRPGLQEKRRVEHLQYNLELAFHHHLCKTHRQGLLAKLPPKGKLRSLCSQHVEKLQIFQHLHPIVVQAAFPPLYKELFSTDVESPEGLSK

| Structure (SMILES) | Potency |
| --- | --- |
| CNc1ccc2oc(C[C@@H]3OC4(CC[C@@H]3C)O[C@H](C(C)C(=O)c3ccc[nH]3)[C@H](C)C[C@H]4C)nc2c1C(=O)O (some centres not stated) | 631 µM (active) |
| Cl[Te]1(Cl)OCCO1 | 3.55 µM (active) |
